High-throughput results as filed in PubChem BioAssay.
eIF4H inh – inhibitors of RNA binding by human eIF4H; eIF4H fluorescence polarization binding assay; 0.94% of 290,000 active; inhibition, % at 35 µM; Q15056;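 note: calls also rest on retests at 20 µM and on dose response follow-up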
eIF4E 4G PPI – blocks eIF4E binding to eIF4G. 0.37% of 220,000 active. inhibition, % at 21.7 µM. P63073+Q04637. AID 782. TR-FRET eIF4E-eIF4GI(517-606) binding, 2 h;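 active = inhibition above about 30%, limit read from the data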
PABP1 MLLE inh – blocks PAM2 peptide binding to the PABP1 MLLE domain; P11940; GST-MLLE / FITC-PAM2 fluorescence polarization; inhibition, % at 20 µM; 0.36% of 360,000 active; in the data active = inhibition above about 35%, passing the limit was not always enough
Target sequence (P11940 whole entry, looked up, the tested form may be a part): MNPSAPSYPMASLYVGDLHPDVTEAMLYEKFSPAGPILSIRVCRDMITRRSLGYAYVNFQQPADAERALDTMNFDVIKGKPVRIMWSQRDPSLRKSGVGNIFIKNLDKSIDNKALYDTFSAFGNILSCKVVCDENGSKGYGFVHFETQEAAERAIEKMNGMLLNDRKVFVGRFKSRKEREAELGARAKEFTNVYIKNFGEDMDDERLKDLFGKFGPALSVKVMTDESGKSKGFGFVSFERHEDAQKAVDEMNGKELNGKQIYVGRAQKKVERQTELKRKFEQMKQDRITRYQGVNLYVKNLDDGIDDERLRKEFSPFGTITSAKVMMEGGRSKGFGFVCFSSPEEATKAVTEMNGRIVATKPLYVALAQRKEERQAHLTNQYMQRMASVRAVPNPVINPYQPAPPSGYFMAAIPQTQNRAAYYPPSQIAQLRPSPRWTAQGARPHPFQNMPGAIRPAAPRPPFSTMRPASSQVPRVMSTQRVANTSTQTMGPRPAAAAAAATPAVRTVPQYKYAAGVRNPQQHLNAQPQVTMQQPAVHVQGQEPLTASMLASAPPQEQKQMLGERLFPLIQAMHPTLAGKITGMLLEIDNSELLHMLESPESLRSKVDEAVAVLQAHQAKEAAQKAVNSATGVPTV
PERK inh – human PERK inhibition, primary cell-based screen; CHO PERK-DD fusion, SEAP luminescence translation reporter; AID 1416; inhibition, % at 5.6 µM; 0.17% of 220,000 active; Q9NZJ5;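 active = inhibition above the mean inhibition of all tested compounds plus 3 SD, set separately per screening campaign, cut at about 2.9% in these data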;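 note: PERK kinase domain activated by AP20187 dimerizer at 100 nM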
PABP FP inh – PABP-poly(A) binding inhibition | inhibition, % at 35 µM | 1% of 290,000 active | PABP-poly(A) RNA binding, fluorescence polarization | AID 2014 | P11940;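 note: calls also rest on retests at 20 µM and on dose response follow-up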
Large screens that a line does not name were inactive; [ ] = remark or other dose. Sampled rows, rich in hits. Any-hit rate of the full collection: about 1.6%. Unless noted, the rule behind the calls is not given here.

COCCCn1c(N)c(C(=O)NCc2ccco2)c2nc3ccccc3nc21	none (no result: PABP1 MLLE inh)
C=CCN1C(=O)/C(=C/c2cc(C)n(-c3ccccn3)c2C)C(=O)NC1=S	eIF4H inh inconclusive, PABP FP inh active
O=[N+]([O-])c1ccc(N2CCOCC2)c2c1no[n+]2[O-]	none (no result: eIF4H inh, eIF4E 4G PPI, PERK inh, PABP FP inh)
Cc1cc(C)cc(N2C(=O)NC(=O)/C(=C\c3cc(C)n(C)c3C)C2=O)c1	eIF4H inh inconclusive, PABP FP inh inconclusive
Cc1cc(C=C2C(=O)NC(=S)NC2=O)c(C)n1-c1ccc2c(c1)OCO2	PABP FP inh 8.9
CCCCCCNC(=O)N[C@H](Cc1ccc(O)cc1)C(=O)NCCC[C@H]1CN2C(=NC[C@H]2CCC)N1CC1CCC1	eIF4E 4G PPI 56 (no result: PABP1 MLLE inh, PERK inh)
CCC(=NCc1cccnc1)c1c(O)n(-c2ccccc2)c(=O)[nH]c1=O	eIF4E 4G PPI 32
CCc1ccccc1N1C(=O)NC(=O)/C(=C\c2cc(C)n(C)c2C)C1=O	eIF4H inh 66, PABP FP inh inconclusive
CCOP(=O)(Cc1cc(C(C)=O)c(C)o1)OCC	PABP1 MLLE inh 40
CC(=O)Nc1ccc(CC(=O)N2CCN(Cc3ccccc3)CC2)cc1	eIF4H inh 82, PABP FP inh 60 (no result: eIF4E 4G PPI, PERK inh)
Cc1cc(/C=C2\C(=O)NC(=O)N(c3ccc(Cl)cc3)C2=O)c(C)n1C	none
COc1ccc(OC)c(N=Cc2c(O)n(Cc3ccccc3)c(=S)[nH]c2=O)c1	eIF4H inh 35, PABP FP inh 58
CCCCCCNC(=O)N[C@@H](Cc1ccc(O)cc1)C(=O)NCCC[C@H]1CN2C(=NC[C@H]2C)N1CC1CCC1	none (no result: PABP1 MLLE inh, PERK inh)
Cc1cc(/C=C2\C(=O)NC(=O)N(c3ccccc3F)C2=O)c(C)n1-c1cc(C(=O)O)cc(C(=O)O)c1	PABP FP inh 47 (no result: eIF4E 4G PPI, PERK inh)
O=c1[nH]c(=O)n(C2CCCCC2)c(O)c1/C=N/N1CCCCC1c1cccnc1 (centres undefined)	none
Cc1cc(/C=C2\C(=O)NC(=O)N(c3ccccc3)C2=O)c(C)n1-c1ccc(C(=O)O)c(Cl)c1	PABP FP inh 31 (no result: eIF4E 4G PPI, PERK inh)
CCCCCn1c(=O)c(C(=O)Nc2cccc(C)n2)c(O)c2ccccc21	none (no result: eIF4E 4G PPI, PERK inh)
CCC(=NC(C)c1ccccc1)c1c(O)[nH]c(=O)[nH]c1=O (centres undefined)	none
O=S1(=O)CCN(CCc2c[nH]c3ccccc23)CC1	eIF4H inh active, PABP FP inh 60
N/C(=N\N=C/c1ccc(-c2ccc(O)c(C(=O)O)c2)o1)N[N+](=O)[O-]	eIF4H inh 103, eIF4E 4G PPI 33[fluorescence artefact?], PABP FP inh 60
Cc1ccc(-c2nc3ccccc3c(=O)n2-c2ccc(O)cc2)cc1	none
CC1(C)C2([N+](=O)[O-])CN3CC1([N+](=O)[O-])CN(C2)C3c1ccccn1 (centres undefined)	none
CC(=O)N(C)CC#CCN1CCC(O)CC1	none (no result: eIF4H inh, eIF4E 4G PPI, PERK inh, PABP FP inh)
Cc1cc(C=C2C(=O)NC(=O)NC2=O)c(C)n1-c1ccc2c(c1)OCO2	none
Cc1cc(/C=C2\C(=O)NC(=O)N(c3ccc(F)cc3)C2=O)c(C)n1-c1cccc(C(=O)O)c1	PABP FP inh 31
O=C(O)c1ccccc1NC(=O)N1C[C@H]2C[C@@H](C1)c1cccc(=O)n1C2	none (no result: eIF4E 4G PPI, PERK inh)
Cn1c(O)c(/C=N/N2CCOCC2)c(=O)[nH]c1=S	none (no result: PABP1 MLLE inh)
Cc1ccc(Sc2ccc(C=C3C(=O)N(C)C(=O)N(C)C3=O)o2)cc1	eIF4H inh inconclusive, PABP FP inh 118
CN(C)P(=NC(=S)c1cccn1C)(N(C)C)N(C)C	PABP1 MLLE inh 37
COc1ccc(N=Cc2c(O)n(Cc3ccccc3)c(=S)[nH]c2=O)c(OC)c1	eIF4H inh inconclusive, PABP FP inh inconclusive
Cc1sc2ncn(CC(=O)NCC(=O)N3CCC4(CC3)OCCO4)c(=O)c2c1C	none
CN1CC(C(=O)c2ccc(Cl)cc2)C(c2ccc(Cl)cc2Cl)C1 (centres undefined)	none (no result: eIF4E 4G PPI, PERK inh)
O=c1[nH]c(=O)n(CCC2=CCCCC2)c(O)c1/C=N/Nc1cccc2ccccc12	eIF4H inh inconclusive, PABP FP inh 35
Cc1ccc(/C=C2/C(=O)NC(=O)N(C)C2=O)cc1	eIF4H inh inconclusive, PABP FP inh active
O=c1[nH]c(O)c(C=Nc2ccc(Cl)c(C(F)(F)F)c2)c(=O)[nH]1	eIF4H inh inconclusive, PABP FP inh inconclusive (no result: eIF4E 4G PPI, PERK inh)
Cc1cc(/C=C2/C(=O)NC(=O)N(C)C2=O)c(C)n1-c1ccccc1	PABP FP inh 65
N#CC(C#N)=C(N)c1cccnc1	none
Cc1cc(/C=C2\C(=O)NC(=O)N(C)C2=O)c(C)n1-c1ccc2c(c1)OCO2	none
O=c1[nH]c(=O)n(-c2cccc3ccccc23)c(O)c1/C=N/N1CCCCC1c1cccnc1 (centres undefined)	eIF4H inh 89, PABP FP inh 9.1
